This experiment deals with Chromo domain-containing protein 1 (Saccharomyces cerevisiae (strain ATCC 204508 / S288c) (Baker's yeast)) (UniProt P32657). As to the kind of experiment: ScCHD-1 Enzyme Inhibition Assay. The format is functional. To be noted: 30 µM. Also on record: scale not given: in the data most compounds retested in dose-response had high values.
Sequence of Chromo domain-containing protein 1 (Saccharomyces cerevisiae (strain ATCC 204508 / S288c) (Baker's yeast)) (P32657 whole entry, the tested form may be a part): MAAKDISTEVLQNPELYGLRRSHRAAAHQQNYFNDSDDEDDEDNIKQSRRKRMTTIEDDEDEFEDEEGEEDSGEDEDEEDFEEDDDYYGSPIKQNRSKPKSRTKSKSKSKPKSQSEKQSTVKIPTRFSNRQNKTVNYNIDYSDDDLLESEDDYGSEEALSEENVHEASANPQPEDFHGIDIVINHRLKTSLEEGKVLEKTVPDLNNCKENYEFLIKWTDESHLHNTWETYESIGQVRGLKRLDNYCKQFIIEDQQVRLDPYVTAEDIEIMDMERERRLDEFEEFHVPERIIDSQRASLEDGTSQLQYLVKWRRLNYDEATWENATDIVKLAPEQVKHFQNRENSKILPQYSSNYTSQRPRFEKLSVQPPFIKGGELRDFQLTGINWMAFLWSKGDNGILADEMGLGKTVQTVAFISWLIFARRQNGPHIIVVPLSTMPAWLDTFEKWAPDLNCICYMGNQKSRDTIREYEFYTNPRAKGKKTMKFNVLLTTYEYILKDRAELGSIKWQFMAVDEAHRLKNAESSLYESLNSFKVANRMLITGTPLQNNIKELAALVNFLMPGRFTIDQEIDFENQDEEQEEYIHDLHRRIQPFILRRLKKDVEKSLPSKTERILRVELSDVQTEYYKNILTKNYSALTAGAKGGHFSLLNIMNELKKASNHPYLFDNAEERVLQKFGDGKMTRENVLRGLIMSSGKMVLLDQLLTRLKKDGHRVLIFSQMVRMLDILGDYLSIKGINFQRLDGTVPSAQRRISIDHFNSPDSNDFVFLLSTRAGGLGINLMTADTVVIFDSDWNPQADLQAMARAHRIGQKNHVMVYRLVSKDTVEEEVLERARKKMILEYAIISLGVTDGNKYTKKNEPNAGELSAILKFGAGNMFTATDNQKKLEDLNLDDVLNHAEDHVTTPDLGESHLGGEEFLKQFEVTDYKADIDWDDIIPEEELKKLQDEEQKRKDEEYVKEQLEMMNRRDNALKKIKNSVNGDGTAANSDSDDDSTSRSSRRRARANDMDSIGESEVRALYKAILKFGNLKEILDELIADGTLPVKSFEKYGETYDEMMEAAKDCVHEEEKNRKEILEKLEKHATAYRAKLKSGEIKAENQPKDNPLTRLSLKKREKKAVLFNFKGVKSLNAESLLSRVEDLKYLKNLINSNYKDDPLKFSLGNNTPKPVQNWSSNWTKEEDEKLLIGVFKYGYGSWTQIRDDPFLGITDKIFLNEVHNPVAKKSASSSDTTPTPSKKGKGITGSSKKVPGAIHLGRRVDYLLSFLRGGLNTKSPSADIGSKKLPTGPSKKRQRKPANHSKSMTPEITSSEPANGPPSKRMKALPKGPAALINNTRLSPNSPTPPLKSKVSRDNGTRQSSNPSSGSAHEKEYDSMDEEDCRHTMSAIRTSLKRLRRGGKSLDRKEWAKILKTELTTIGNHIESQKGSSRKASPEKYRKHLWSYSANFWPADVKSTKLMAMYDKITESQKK
Consider `O=C(c1cnccn1)N1CCN(Cc2ccncc2)c2ncccc2C1`, for which the Percent Effect is -3.2%.
Then `CS(=O)(=O)N1CCCCCC1C1CCN(c2ncccn2)CC1` (centres undefined), with 0.0825%; and `Cc1noc([C@@H]2CC[C@@H]3[C@@H](CCN3S(=O)(=O)c3cccnc3)O2)n1`, with 3.12%; and `COc1ccc(-c2noc(C(=O)NCCN3CCCCC3)n2)cc1OC`, with -13.9%.
Then `CNC(=O)[C@H]1C[C@H]2OCC[C@H]2N(Cc2ccc(C)o2)C1`, with -6.31%; and `N#Cc1ccc(F)c(CN2CCCC2Cn2cccn2)c1` (centres undefined), with 4.66%.
As for `CC(C)CN1CCC(c2nc3c([nH]2)CC(C)(C)CNC3=O)C1` (centres undefined), the figure is -2.21%.
In the case of `CSc1cc2c(cc1NC(=O)NCC(C)(C)C(N)=O)OCCO2`, the Percent Effect came to 0.589%.
Then `CC(C)C1CN(C(=O)c2ccc(C(N)=O)cc2)CCS1` (centres undefined), with 0.585%; and `Cc1ccc(-c2cc(CNC(=O)N3CCOC(C)C3)on2)cc1` (centres undefined), with -5.48%; and `Cn1cc(N2CC3(CCN(Cc4cccs4)CC3)OCC2=O)cn1`, with -2.76%.
Then `CCc1noc(C2CCN(C(=O)CCn3nc(C)cc3C)CC2)n1`, with -7.88%; and `NC(=O)COc1cccc(C(=O)N2CCCC(n3ccnc3)C2)c1` (centres undefined), with 2.43%.
As for `CCCc1cc(C(=O)N(C)Cc2cccc3ncccc23)n(C)n1`, the figure is -8.05%; as for `CCOCC1CN(Cc2ccoc2)Cc2nn(CC3CC3)cc21` (centres undefined), 0.75%; as for `Cn1nc(C2CCCN(Cc3ccsc3)C2)c2nccnc21` (centres undefined), -19.8%.
`CCS(=O)(=O)N1CCOC2(CCCN(c3ccc(C)nn3)C2)C1` (centres undefined): the Percent Effect worked out at 0.0361%.
Regarding `CCN(CCC(F)(F)F)C(=O)Nc1cccc(N2CCOCC2)c1`, the Percent Effect is -3.36%.
As for `Cc1nn(C)cc1CN1CCC(C2Nc3ccccc3S(=O)(=O)N2)CC1` (centres undefined), the Percent Effect is -9.41%.
Then `COCCCNC(=O)CN1CCCC1c1c(C)nn(C)c1Cl` (centres undefined), with -25.1%; and `Cc1ccccc1CN1CCN(CC(=O)Nc2cccnc2)CC1`, with -2.58%; and `CS(=O)(=O)N1CCOCC2(CN(Cc3ccsc3)CCO2)C1` (centres undefined), with -0.73%.
Then `c1cncc(COCc2nnc3n2CCN(Cc2ccoc2)C3)c1`, with 0.555%; and `CCN1C(=O)CCC12CCCN(Cc1nccs1)CC2` (centres undefined), with -1.64%.
As for `O=C(Nc1cnn(CCN2CCOCC2)c1)c1cc(F)ccc1F`, the figure is 3.02%; as for `O=C(N[C@@H]1CN(Cc2ccc3c(c2)OCO3)[C@@H]2CCCO[C@@H]21)C1CC1`, -2.23%; as for `Cc1noc(Cl)c1CCC(=O)N1CCC(CC(N)=O)CC1`, -7.5%.
In the case of `c1ncn(CC2CCCCN2Cc2noc(C3CC3)n2)n1` (centres undefined), the Percent Effect is -12.9%.
Then `Cc1ccc(CNS(=O)(=O)CC2=NC(=O)n3cccc3C2=O)cc1`, with 2.54%; and `Cn1cc(CN2CCn3cc(CNC(=O)C4CCC4)nc3C2)cn1`, with -8.18%.
Turning to `CCNC(c1cccnc1)c1cc(C)cc(C)c1` (centres undefined), the Percent Effect came to 2.53%.
As for `Cc1nc(N2CC[C@@H](NC(=O)c3cnccn3)[C@H](O)C2)c2ccsc2n1`, the figure is -3.51%; as for `CC(C)C(C(=O)N1CCN(Cc2ccncc2)CC1)n1cncn1` (centres undefined), 2.61%; as for `CC1c2ncc(Cn3cncn3)n2CCN1C(=O)C1CCOCC1` (centres undefined), -6.18%.
Then `Cc1cnn(CCNCC(O)COc2ccc(C#N)cc2)c1` (centres undefined), with -5.58%; and `O=C(CCc1nccs1)N1CCN(c2cccnn2)CC1`, with -12.4%.
As for `CC(O)CN(CC(=O)NC(=O)NCC(F)(F)F)c1ccccc1` (centres undefined), the figure is -9.73%; as for `Cn1nccc1C(=O)N1CCOC(Cc2cccc(C(F)(F)F)c2)C1` (centres undefined), 2.23%.
Consider `COC(=O)C(C)(C)NC(=O)C1CC(=O)N(C)C1` (centres undefined), for which the Percent Effect came out at 4.14%.
